Bioassay records (PubChem BioAssay)
Sampled rows, rich in hits. Any-hit rate of the full collection: about 11%.
Sfp PPTase inh = blocks B. subtilis Sfp PPTase activity; Q9F4F7; Biochemical Sfp PPTase activity, qHTS; Potency, µM, for the others: largest response in the series, negative = inhibition, actives largely listed as inhibitors; 310,000 tested, 3.5% active;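 further: the enzyme is Sfp with the accession as filed and its product quenches rhodamine fluorescence; potency means the concentration at half of the fitted maximal effect; 0% = enzyme reaction without inhibitor and -100% = no enzyme wells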
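After 15 min at room temperature with compound, 15 nM Sfp received 5 uM rhodamine-CoA plus 12.5 uM BHQ-2-ybbR (50 mM Hepes pH 7.6, 10 mM MgCl2). Rate came from the fluorescence difference over 30 min, ex 525/em 598 nm.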
Tau FP inhib = inhibitors of human tau fibril formation; P10636; K18 P301L tau heparin fibrillization, Alexa594 FP, 6 h; Potency, µM (top dose mostly 57.7 µM), for inactives: at the highest dose activity, negative = inhibition, actives largely listed as inhibitors; 280,000 tested, 0.39% active; further: potency means the concentration at half of the fitted maximal effect; nearly all actives have a fitted effect of over 55% in size
Target sequence (P10636 561-689 P618L limits assumed): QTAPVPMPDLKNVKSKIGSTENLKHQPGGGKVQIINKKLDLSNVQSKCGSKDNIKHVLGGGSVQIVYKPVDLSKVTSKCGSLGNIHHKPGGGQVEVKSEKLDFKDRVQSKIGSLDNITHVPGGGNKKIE
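K18 P301L tau (15 uM unlabeled/0.24 uM Alexa 594-labeled, final) + compound + heparin 20 uM final; 100 mM NaOAc pH 7; 6 hr 37 C; ThT 30 uM final added, 1 hr RT; FP ex 555/em 632 nm.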
Tau fluor counter = counter-screen for tau fibril formation inhibitors; tau K18 P301L Alexa594 fluorescence, heparin fibrillization; Potency, µM (top dose mostly 57.7 µM), for the others: at the top dose activity change, negative = decrease; 280,000 tested, 0.93% active; further: potency means the concentration at half of the fitted maximal effect; nearly all actives have a fitted effect of over 55% in size
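Human K18 P301L tau (15 uM unlabeled plus 0.24 uM Alexa 594-labeled, final) in 100 mM sodium acetate pH 7 was mixed with compound and 20 uM heparin and incubated 6 hr at 37 C.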
Tau fibril ThT = tau fibrillization inhibition (ThT binding) | recombinant tau K18 P301L (four-repeat tau fragment), heparin-induced fibrillization, ThT fluorescence | Potency, µM (titrated, usually from 57.4 µM), for inactives: at the top dose activity, negative = inhibition, usual class: inhibitors | 270,000 tested, 2.1% active | AID 1460; further: potency means the concentration at half of the fitted maximal effect; nearly all actives have a fitted effect of over 55% in size
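Aggregation was driven by heparin (20 uM final) acting on recombinant tau […] bearing P301L in 100 mM sodium acetate pH 7; fibrils were detected with Thioflavin T.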
Coupling enz = inhibits coupling enzyme system, counter-screen for aldolase hits | coupling enzyme system counterscreen, AmpLite Red fluorescence | activity change, negative = inhibition, % at 58.2 µM, hits read low | 290,000 tested, 0.67% active | AID 2472; in the data active means activity change below about -30%
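Counterscreen lacking aldolase: glyceraldehyde-3-phosphate coupling-enzyme reagent preincubated 10 min at RT with compound (at 57.5 uM final), then substrate/coupling system with AmpLite Red added; fluorescence read at 525/598 nm after 20 min RT.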
G9a block = inhibitors of human histone lysine methyltransferase G9a. G9a H3K9 monomethylation, AlphaScreen, 2 h. Potency, µM (highest dose often 102 µM), inactives show top-dose activity, negative = inhibition, actives largely listed as inhibitors. 350,000 tested, 8.8% active. Q96KQ7. AID 504332; further: potency means the concentration at half of the fitted maximal effect; nearly all actives have a fitted effect of over 75% in size
Target sequence (Q96KQ7 913-1193 limits assumed): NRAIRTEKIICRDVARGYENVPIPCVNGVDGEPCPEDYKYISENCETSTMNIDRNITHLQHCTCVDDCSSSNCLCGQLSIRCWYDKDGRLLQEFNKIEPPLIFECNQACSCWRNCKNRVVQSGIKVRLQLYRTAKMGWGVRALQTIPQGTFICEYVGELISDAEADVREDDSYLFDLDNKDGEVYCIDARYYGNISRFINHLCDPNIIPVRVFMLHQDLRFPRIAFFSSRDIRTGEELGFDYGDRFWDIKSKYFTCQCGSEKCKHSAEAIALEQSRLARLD
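G9a (20 nM) was preincubated 15 min with compound, then reacted 2 h at room temperature with 500 nM biotin-H3K9 peptide and 20 µM SAM. Monomethyl-H3K9 detected by AlphaScreen using anti-H3K9me1 antibody.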
An asterisk follows results filed as active; ? = inconclusive; · = no result shown; ! = a repeat was not active; [ ] = dose if it differs, or a comment. Unless noted, the call rests on the fitted dose curve; in most records, active means well fitted curve in the direction sought with a large enough effect; inconclusive means small, poorly fitted or top-dose-only effect, or another doubt; inactive means no such curve, though single readings can be large; an effect the other way counts as inactive or inconclusive. Unless noted, on the % scale 0 is the no-effect control and ±100 the full control effect.

SMILES	Sfp PPTase inh	Tau FP inhib	Tau fluor counter	Tau fibril ThT	Coupling enz	G9a block
COc1ccc(-c2onc(C)c2C)cc1S(=O)(=O)N1CCN(c2ccc(Cl)cc2)CC1	·	-3.5%	-21.6%	-11.3%	·	3.8%[59 µM]
COc1ccc(CC2=C(O)c3ccccc3C(=O)C2=O)cc1	23.8%	·	·	·	-2.0	?
CCN1CCN(c2nc3ccccc3nc2C(C#N)C(=O)OCc2ccccc2)CC1 (centres undefined)	3.5%	6.6%	-10.7%	?	-5.7	39.8µM*
CCCCCOC(=O)Cn1c(=O)c2c(nc(N3CCOCC3)n2C)n(C)c1=O	-3.4%	-6.7%	-4.1%	-6.3%	1.1	10µM*
CCOc1ccc(NC(=O)CC2C(=O)N(C)C(=S)N2Cc2ccco2)cc1 (centres undefined)	2.1%	-6.7%	-14.6%	-13.5%	-0.5	-17.6%[59 µM]
COc1cccc(-c2ccc(=O)n(CC(=O)Nc3ccc(S(=O)(=O)NCC(C)C)cc3)n2)c1	-10.9%	?	?	1.1%	-1.1	-20.7%
CCc1ccc(-n2c(C)nc3cc(C(=O)NCCc4ccccc4)ccc32)cc1	·	?	-8.6%	?	·	?
O=C(Nc1cccc(NC(=O)c2nccc3ccccc23)c1)c1ccco1	0.9%	-8.5%	-27.7%	?	-17.0	44.7µM*
CC(OC(=O)C1CC1C)C(=O)Nc1ccc(Cl)cn1 (centres undefined)	·	·	·	·	·	-0.2%
CC(=O)[C@H]1[C@H](c2cccc(Cl)c2)C(C#N)(C#N)[C@@H]2c3ccccc3C=CN21	-14.2%	-2.8%	-19.8%	?	-25.6	-20.5%[59 µM]
CN(CC(=O)Nc1ccccc1Cl)C(=O)COC(=O)C1=COCCO1	·	·	·	·	·	1.3%
CC(=O)Nc1ccc(S(=O)(=O)Oc2ccc(/C=N/NC(=O)c3ccc(Cl)cc3)cc2)cc1	25.4%	12.6µM*	?	?	-0.3	-6.0%[59 µM]
CN(C)S(=O)(=O)c1cccc(-c2nn(-c3ccccc3)cc2/C=C(\C#N)c2nc3ccccc3[nH]2)c1	3.7%	?	?	-7.1%	-1.6	26.4%[59 µM]
CC(C)c1ccc(S(=O)(=O)N2CCN(CCC(=O)Nc3ccc(N(C)C)cc3)CC2)cc1	4.7%	18.0%	-14.4%	-12.3%	-3.3	1µM*
CCOc1ccc(NC(=S)NCc2ccc3[nH]c(C)cc3c2)cc1	-13.0%	?	20µM*[quencher]	?	-0.8	?
Nc1c(C(=O)NCc2ccco2)c2nc3ccccc3nc2n1CCc1ccccc1	50.1µM*	-15.3%	?	?	-34.1*	?
COc1ccc(C2/C(=C(/O)c3ccc4c(c3)CC(C)O4)C(=O)C(=O)N2CCN2CCOCC2)cc1 (centres undefined)	7.8%	-1.2%	0.0%	-10.1%	-3.7	44.7µM*
O=C(CS(=O)(=O)c1cn(CC(=O)N2CCCC2)c2ccccc12)Nc1ccccc1F	5.4%	·	·	·	-0.3	-12.7%
COc1ccc(N2CCN(C(=O)c3ccccc3NS(=O)(=O)c3ccc(C)cc3)CC2)cc1	9.5%	·	·	·	·	50.1µM*
O=c1[nH]c2ccccc2c(O)c1SCCO	79.4µM*	-1.3%	-6.1%	-15.8%	-2.3	·
Cc1csc(=Nc2cccnc2)n1CC1CCCCC1	-10.6%	7.2%	-12.7%	-8.8%	5.0	?
COc1ccc(O)c(/C=N/n2c(-c3ccco3)csc2=Nc2cccnc2)c1	1.3%	1.0%	-17.4%	-14.3%	-5.2	19.8%[59 µM]
CCN1CCN(CCOc2ccc(Cl)cc2)CC1	14.1µM*	10.3%	-8.1%	-8.1%	-1.7	·
CCCC(=O)N1c2ccccc2C(=C2SC(C(=O)OC)=C(C(=O)OC)S2)C(=S)C1(C)C	-4.3%	?	?	2.24µM*	4.8	1.78µM*
O=C(NCCSC1CCCCC1)c1ccccc1	15.3%	-1.3%	9.4%	10.8%	-0.9	70.8µM*
SMILES	Sfp PPTase inh	Tau FP inhib	Tau fluor counter	Tau fibril ThT	Coupling enz	G9a block
O=C(COC(=O)C1C2CC3OC(=O)C1C3C2)Nc1ccc(F)cc1 (centres undefined)	10.2%	·	·	·	1.3	-5.8%
O=C(O)CNC(=O)c1ccc(NS(=O)(=O)c2ccc3ccccc3c2)cc1	2.1%	·	·	·	5.4	39.8µM*
COc1ccccc1/C=C1\SC(N2CCC(C)CC2)=NC1=O	-10.5%	·	·	·	0.5	-11.5%
O=C(O)c1ccc(N2C(=O)Nc3ccccc3N2O)cc1	-27.1%	4.4%	2.8%	-1.6%	2.1	?
CC(C)CN(Cc1c(O)ccc2ccccc12)CC(C)C	4.8%	-0.7%	?	?	-9.2	·
CN(C)c1ccc(Nc2nc(N)c3ccccc3n2)cc1	25.1µM*	·	·	·	-1.3	10µM*
COc1ccc(N=Nc2cnc(C)nc2-c2ccccc2)cc1	-24.8%	9.9%	?	17.8µM*	-0.7	14.1µM*
Cc1nc(Nc2ccc(Cl)c(Cl)c2)sc1C(=O)Nc1ccccc1	5.2%	4.9%	11.2µM*[quencher]	?	0.1	?
CCOc1ccc(-n2c(=O)c3c(C)c(C)sc3n(CC(=O)NCCc3ccccc3)c2=O)cc1	·	-7.5%	3.1%	8.3%	·	0.6%[59 µM]
O=S(=O)(NC(=S)NC1CCCCC1)c1cccs1	?	1.6%	-5.2%	-1.3%	1.7	20µM*
CN1CCN(NC(=O)c2cn(-c3ccccc3)nc2-c2ccc(OC(F)F)cc2)CC1	7.9%	2.6%	-10.1%	5.8%	2.0	79.4µM*
CCN1CCCC1CNS(=O)(=O)c1ccc(Cl)c(C(F)(F)F)c1 (centres undefined)	2.7%	-3.5%	-1.1%	5.4%	-0.6	?
CCOc1ccc(Nc2nc3cc(S(=O)(=O)N(CC)CC)ccc3o2)cc1	8.91µM*	9.7%	?	?	-0.9	2.24µM*
CCOC(=O)C(NC(=O)N(C)C)(Nc1sc(C)c(CC)c1C#N)C(F)(F)F (centres undefined)	44.7µM*	0.2%	-11.9%	?	-5.0	8.91µM*
COc1cccc(Nc2ncc3nc(CCc4ccccc4)c(=O)n(C)c3n2)c1	11.5%	·	·	·	5.4	6.1%[0.501 µM]
CC1CC(C)CN(c2ccc(C(=O)NCc3ccc4c(c3)OCO4)cc2[N+](=O)[O-])C1 (centres undefined)	0.4%	-13.5%	-27.8%	?	0.7	?
CCOC(=O)C1(C)C(C(=O)OC)=C(c2ccc(OC)cc2)c2ccccc2N1C(=O)OC (centres undefined)	-14.0%	12.9%[81.3 µM]	-6.3%[81.3 µM]	-12.0%[81.4 µM]	-1.7	?
CNC(=S)Nc1cc(S(=O)(=O)Nc2cc(Cl)ccc2Cl)ccc1N1CCCC1	-9.0%	·	·	·	5.5	50.1µM*
